The supplement of paper PMC10515830
Counter-ions that a name gives are not always drawn.

Test system: Danio rerio larvae (5 dpf)
Assay: difference in activity during first hour vs DMSO (percentage points); higher = more activity than DMSO
Settings: 10 µM; exposure time 6 h
Procedure, shortened: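 Wild-type zebrafish larvae at 5 dpf were kept in 96-well plates and exposed for 6 h to 100 µL egg water holding library compound at a final concentration of 10 µM. From 3 h into exposure, the plates were held at 28.5 ℃ and photographed every 6 s through a 3-h programme of moving lines and 100 ms, 400Hz tones. Each behaviour was scored by Z-LaP Tracker, a DeepLabCut model, and averaged over 48 larvae per compound. Every value gives the compound mean minus the vehicle control mean, in percentage points.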

Compared with `CC(C)NCC(O)c1ccc(NS(C)(=O)=O)cc1` (stereo not drawn) [Sotalol (hydrochloride)], `CC(C)NCC(O)COc1ccc(CC(N)=O)cc1` (racemic) [(±)-Atenolol] is lower in “difference in activity during first hour” value: 12 for the first, 8.47 for the second.

First: CO[C@H]1C[C@@H]2CC[C@@H](C)[C@@](O)(O2)C(=O)C(=O)N2CCCC[C@H]2C(=O)O[C@H]([C@H](C)C[C@@H]2CC[C@@H](O)[C@H](OC)C2)CC(=O)[C@H](C)/C=C(\C)[C@@H](O)[C@@H](OC)C(=O)[C@H](C)C[C@H](C)/C=C/C=C/C=C/1C [Rapamycin]
Second: CC[C@H]1OC(=O)[C@H](C)[C@@H](O[C@H]2C[C@@](C)(OC)[C@@H](O)[C@H](C)O2)[C@H](C)[C@@H](O[C@@H]2O[C@H](C)C[C@H](N(C)C)[C@H]2O)[C@](C)(O)C[C@@H](C)C(=O)[C@H](C)[C@@H](O)[C@]1(C)O [Erythromycin]
The “difference in activity during first hour” value of the first is lower: 0.761 for the first, 13.1 for the second.

Compared with `CC(C(=O)O)c1cccc(C(=O)c2ccccc2)c1` (racemic) [(±)-Ketoprofen], `Cc1ccc(O)c([C@H](CCN(C(C)C)C(C)C)c2ccccc2)c1` [Tolterodine (tartrate)] is lower in “difference in activity during first hour” value: 8.57 for the first, -20.3 for the second.

First: CC(=O)O[C@H]1Cc2ccccc2N(C(N)=O)c2ccccc21 [Eslicarbazepine Acetate]
Second: O=C(O)CCc1nc(-c2ccccc2)c(-c2ccccc2)o1 [Oxaprozin]
The “difference in activity during first hour” value of the first is lower: -0.636 for the first, 3.28 for the second.

Going from `CCN[C@H]1C[C@H](C)S(=O)(=O)c2sc(S(N)(=O)=O)cc21` [Dorzolamide (hydrochloride)] to `CCCN(CCC)S(=O)(=O)c1ccc(C(=O)O)cc1` [Probenecid], the “difference in activity during first hour” value rises from 4.07 to 8.09.

Going from `O=C(C1CCCCC1)N1CC(=O)N2CCc3ccccc3C2C1` (stereo not drawn) [Praziquantel] to `C#C[C@]1(O)CC[C@H]2[C@@H]3CCc4cc(O)ccc4[C@H]3CC[C@@]21C` [Ethynyl Estradiol], the “difference in activity during first hour” value falls from -17.7 to -24.

Going from `CC(=O)NO` [Acetohydroxamic Acid] to `O=C(O)C1(C(=O)O)CCC1.[NH2-].[NH2-].[Pt+2]` [Carboplatin], the “difference in activity during first hour” value rises from -12.9 to -11.9.

Going from `OC(c1cc(C(F)(F)F)nc2c(C(F)(F)F)cccc12)C1CCCCN1` (stereo not drawn) [Mefloquine (hydrochloride)] to `COc1cc2ncnc(Nc3ccc(F)c(Cl)c3)c2cc1NC(=O)/C=C/CN1CCCCC1`, the “difference in activity during first hour” value falls from -1.02 to -10.7.

Compared with `C[C@@H]1NC(=O)[C@@H](N)CNC(=O)[C@H](C2CCNC(=N)N2)NC(=O)/C(=C/NC(N)=O)NC(=O)[C@H](CNC(=O)CC(N)CCCN)NC1=O.N=C1NCC[C@H]([C@@H]2NC(=O)/C(=C/NC(N)=O)NC(=O)[C@H](CNC(=O)C[C@@H](N)CCCN)NC(=O)[C@H](CO)NC(=O)[C@@H](N)CNC2=O)N1` [Capreomycin (sulfate)], `CCNC(=O)[C@@H]1CCCN1C(=O)[C@H](CCCNC(=N)N)NC(=O)[C@H](CC(C)C)NC(=O)[C@@H](CC(C)C)NC(=O)[C@H](Cc1ccc(O)cc1)NC(=O)[C@H](CO)NC(=O)[C@H](Cc1c[nH]c2ccccc12)NC(=O)[C@H](Cc1c[nH]cn1)NC(=O)[C@@H]1CCC(=O)N1` [Leuprorelin (acetate)] is lower in “difference in activity during first hour” value: -0.814 for the first, -3.87 for the second.

Going from `CC(C)(C(=O)O)c1ccc(C(O)CCCN2CCC(C(O)(c3ccccc3)c3ccccc3)CC2)cc1` (stereo not drawn) [Fexofenadine (hydrochloride)] to `CC(C)N(CCCCOCC(=O)NS(C)(=O)=O)c1cnc(-c2ccccc2)c(-c2ccccc2)n1`, the “difference in activity during first hour” value falls from 11.3 to -3.12.

First: CCCCC[C@H](O)/C=C/[C@@H]1[C@H]2C/C(=C/CCCC(=O)O)O[C@H]2C[C@H]1O [Prostaglandin I2 (sodium salt)]
Second: CCNC(=O)CCC/C=C\C[C@@H]1[C@@H](/C=C/[C@@H](O)CCc2ccccc2)[C@H](O)C[C@@H]1O [17-phenyl trinor Prostaglandin F2α ethyl amide]
The “difference in activity during first hour” value of the first is lower: 11.9 for the first, 14.8 for the second.

Compared with `O=P(O)(O)C(O)(Cn1ccnc1)P(=O)(O)O` [Zoledronic Acid (hydrate)], `Clc1ccc(CCC(Cn2ccnc2)Sc2c(Cl)cccc2Cl)cc1` (stereo not drawn) [Butoconazole (nitrate)] is lower in “difference in activity during first hour” value: 2.53 for the first, -20.7 for the second.

Going from `Nc1nc(NC2CC2)c2ncn([C@H]3C=C[C@@H](CO)C3)c2n1` [Abacavir (sulfate)] to `Nc1ncnc2c1ncn2[C@@H]1O[C@H](CO)[C@@H](O)[C@H]1O` [Adenosine], the “difference in activity during first hour” value rises from 7.36 to 10.

Going from `CC(=O)N(O)CCCCCNC(=O)CCC(=O)N(O)CCCCCNC(=O)CCC(=O)N(O)CCCCCN` [Deferoxamine (mesylate)] to `CC(=O)N(CC(O)CO)c1c(I)c(C(=O)NCC(O)CO)c(I)c(C(=O)NCC(O)CO)c1I` (stereo not drawn) [Iohexol], the “difference in activity during first hour” value falls from 10.3 to 5.28.

Going from `COCCCC/C(=N\OCCN)c1ccc(C(F)(F)F)cc1` [Fluvoxamine (maleate)] to `CC(C)(C)NC[C@H](O)COc1cccc2c1CCCC2=O` [Levobunolol (hydrochloride)], the “difference in activity during first hour” value rises from -21.1 to 12.7.

Compared with `N[C@H](C(=O)O)[C@H](O)c1ccc(O)c(O)c1` [Droxidopa], `Oc1ncnc2[nH]ncc12` [Allopurinol] is lower in “difference in activity during first hour” value: 3.89 for the first, -0.131 for the second.

First: CNC(=C[N+](=O)[O-])NCCSCc1csc(CN(C)C)n1 [Nizatidine]
Second: CCN(CC)CC(=O)Nc1c(C)cccc1C [Lidocaine]
The “difference in activity during first hour” value of the first is lower: 7.71 for the first, 10.3 for the second.

Compared with `CC(=O)OCC(=O)[C@@]12N=C(C)O[C@@H]1C[C@H]1[C@@H]3CCC4=CC(=O)C=C[C@]4(C)[C@H]3[C@@H](O)C[C@@]12C` [Deflazacort], `COc1cccc2c1C(=O)c1c(O)c3c(c(O)c1C2=O)C[C@@](O)(C(=O)CO)C[C@@H]3O[C@H]1C[C@H](N)[C@H](O)[C@H](C)O1` [Doxorubicin (hydrochloride)] is lower in “difference in activity during first hour” value: -3.59 for the first, -7.11 for the second.

Going from `S=c1nc[nH]c2nc[nH]c12` [6-Mercaptopurine (hydrate)] to `Cn1nnc(-c2ccc(-c3ccc(N4C[C@H](COP(=O)(O)O)OC4=O)cc3F)cn2)n1` [Tedizolid Phosphate], the “difference in activity during first hour” value rises from -5.06 to 3.68.
